In PubChem BioAssay one finds inhibition data, which are given here for 40 compounds.

SMILES strings stand for the structures. Activity calls are given as the source filed them. No rule for the calls is given here.

The assay is described as follows: inhibition of Brca1/Bard1 split-luciferase complementation, confirmation, counter-screen for Mdm2/MdmX interaction inhibitor project, luminescence, single concentration (AID 504668). The conditions noted are these: Brca1/Bard1 bimolecular luciferase complementation counterscreen, at 8 µM, hits give high values. (In general: The purpose of a counterscreen is to sort out artefacts and off-target activity.)
By inhibition is commonly meant the relative decrease from the control value, in per cent. As for `Oc1ccccc1/C=N/Nc1nccnc1Cl`, the inhibition is 30.8% (active). The value for `C[C@@]12C(=O)Nc3cc(Cl)ccc3C(=O)N1[C@H]1c3cc(Br)ccc3OC[C@@H]1[C@@H]2c1ccccc1` was 30.8% (active). To `CN(C)CCNC(=O)/C(=C/c1ccc(-c2ccc(Cl)cc2Cl)o1)NC(=O)c1ccccc1` belongs 26.3% (active); to `Cn1nc(-c2ccccn2)nc2c(=O)n(C)c(=O)nc1-2`, 33.8% (active). Consider `COC(=O)c1ccc2nc(NC(=O)CCS(=O)(=O)c3ccccc3)sc2c1`, for which the inhibition was 27.4% (active). On to `Cn1c(/C=C/c2ccc(Br)cc2)c([N+](=O)[O-])c(=O)n(C)c1=O`, for which the inhibition is 23.9% (active). To `O=C(Nc1ccncc1NC(=O)c1cccc([N+](=O)[O-])c1)c1cccc([N+](=O)[O-])c1` belongs 31% (active); to `Cc1ccc(-c2oc3ccccc3c(=O)c2O)cc1`, 24.8% (active); to `Cc1sc2ncnc(N3CCC(C(=O)N(C)CC(=O)Nc4ccc(Cl)c(C(F)(F)F)c4)CC3)c2c1C`, 29% (active).

On to `CCc1ccc2c(c1)C1(NN=C(c3cccc4ccccc34)S1)C(=O)N2` (stereo not given), for which the inhibition is 30% (active). To `Cc1ccc(-c2csc(NC3OC(=O)c4ccccc43)n2)cc1` (stereo not given) belongs 23.7% (active); to `CC[N+]1=C(C)C(C)(C)c2cc(C)ccc21`, 28.2% (active). The value for `CCc1ccc(/C=C/C(=O)c2c(C)cc(C)[nH]c2=O)cc1` was 30.6% (active); that for `Cc1cc(C)nc(N/N=C/c2cc(Br)ccc2O)n1` was 26.2% (active). As for `c1ccc(-c2noc(-c3ccc4ccccc4c3)n2)nc1`, the inhibition was 27% (active). For the compound `Cc1ccc(S(=O)(=O)CCc2nc3ccccc3n2CCC#N)cc1`, the inhibition is 32.2% (active). `C=CCN=C1NN=C(c2cc(C)n(CCOC)c2C)CS1`: the inhibition was 31% (active). `CCC(C)n1c(=O)c(C(=O)Nc2ccccc2S(N)(=O)=O)c(O)c2ccccc21` (stereo not given): the inhibition is 30.8% (active).

As to `COc1ccc(Cc2nnc(N/N=C/c3ccc(O)cc3)[nH]c2=O)cc1OC`, the inhibition is 24.8% (active).

With `CC(=O)OC[C@H]1O[C@@H](n2ncc(=O)[nH]c2=O)[C@H](OC(C)=O)[C@@H]1OC(C)=O`, the inhibition was 31.6% (active). The value for `COc1ccc(C(=O)C/C(=C\C(=O)c2ccc(C)cc2)c2ccccc2)cc1` was 24.3% (active). The value for `Cc1nc(SCc2nc3cc(Cl)c(F)cc3[nH]2)c2oc3ccccc3c2n1` was 31.6% (active); that for `CCOc1ccc2nc(NC3=NC(c4ccc(OC)cc4)CC(=O)N3)nc(C)c2c1` (stereo not given) was 30.6% (active). To `Cc1ccc(-n2ncc3c(SCc4ccccn4)ncnc32)c(C)c1` belongs 27.6% (active). Take `CCC(C)Nc1nc(-c2ccccn2)nc2ccccc12` (stereo not given): the inhibition is 29.2% (active). The value for `C/C(=N\NC(=O)c1cc2ccccc2cc1O)c1ccccn1` was 24.3% (active); that for `FC(F)(F)c1cnc(NNC(=S)Nc2ccc(Cl)cc2)c(Cl)c1` was 23.3% (active). As for `COc1ccccc1[C@@]1(C)ON(c2ccccc2C(F)(F)F)C1=O`, the inhibition was 31.6% (active). As for `CCCN(CCC)CCNC(=O)C1CCN(Cc2nc(-c3ccc(Cl)cc3)oc2C)CC1`, the inhibition was 30.3% (active). Take `CCS(=O)(=O)c1nnnn1-c1ccccc1S(C)(=O)=O`: the inhibition was 34.3% (active). To `O=C(CCCN1C(=O)/C(=C\c2cccs2)SC1=S)Nc1cccnc1` belongs 25.5% (active); to `COc1ccc2nc(NC(=O)/C=C/c3ccc4c(c3)OCO4)sc2c1`, 35.2% (active). On to `Cc1oc(-c2ccccc2Cl)nc1CSCC(=O)N1CCCC1`, for which the inhibition is 25.7% (active). The value for `CC(C)[C@@H]1CC[C@@H](C)C[C@H]1OC(=O)C[n+]1cc(-c2ccc(Cl)cc2)n2c1CCCCC2` was 28.7% (active); that for `Cn1nnnc1Sc1ncnc2scc(-c3cccc(S(C)(=O)=O)c3)c12` was 27.4% (active); that for `C=C1C(=O)C=C[C@]2(C)C[C@@H]3OC(=O)[C@](C)(O)[C@H]3C[C@@H]12` was 25.4% (active). To `CN(C)C1CCN(Cc2cc(COCc3ccccc3)c3cccnc3c2O)C1` (stereo not given) belongs 32.8% (active); to `COc1cc(Br)cc(/C=N/NC(=O)Cc2ccc(C(F)(F)F)cc2[N+](=O)[O-])c1O`, 32.8% (active). On to `C/C(=N/NC(=O)CN(c1ccccc1)S(=O)(=O)c1ccccc1)c1ccccc1O`, for which the inhibition is 26.8% (active). Take `CCOC(=O)Cn1c(-c2nonc2NC(=O)c2ccccc2F)nc2ccccc21`: the inhibition is 34.7% (active).
